This is part of a sample that, as a whole, favours compounds with a hit. Of some 83,000 tested, about 20% had one in any assay.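 Single-dose data. Exposure time 48 hours. Values below 10 considered active.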 Unmarked numbers belong to inactive results. Calls of active or inactive are those of the source.

This is an account of results in PubChem BioAssay (NCI).

Test systems include SK-MEL-2 melanoma; EKVX NSCLC; SN12C renal; UO-31 renal; TK-10 renal; ACHN renal; CAKI-1 renal; A498 renal; CCRF-CEM leukemia; MOLT-4 leukemia; SR leukemia; OVCAR-8 ovarian; OVCAR-5 ovarian; OVCAR-4 ovarian; SK-OV-3 ovarian; IGROV1 ovarian; OVCAR-3 ovarian; HS 578T breast; NCI/ADR-RES ovarian.
Test in all cases: NCI-60 one-dose screen, 48 h (100 = growth as untreated, 0 = no growth, -100 = all killed)
Conditions in all cases: 10 µM unless noted

Take `CNC(C)[C@H]1CCC2C3CCC4C[C@@H](N(C)C(=O)c5ccccc5)CC[C@]4(C)C3CC[C@@]21C` (some centres not stated): the growth with SK-MEL-2 melanoma is 38.7%; with EKVX NSCLC it was 24.5%; in the assay with SN12C renal, 34.6%; in the assay with UO-31 renal, -9.71% (active); with TK-10 renal it was 65.4%; with ACHN renal it was 46.9%. The growth in the assay on CAKI-1 renal is 58.2%; in the assay with A498 renal, 57.3%; in the assay on CCRF-CEM leukemia, 21.7%; in the assay with MOLT-4 leukemia, 16.5%; in the assay with SR leukemia it was 34.5%; in the assay on OVCAR-8 ovarian, 47.5%. Besides, the growth is 81.6% in the assay on OVCAR-5 ovarian; -5.3% (active) with OVCAR-4 ovarian; 67% in the assay on SK-OV-3 ovarian; 22.8% with IGROV1 ovarian; 9.46% (active) with OVCAR-3 ovarian; 38.7% in the assay with HS 578T breast. Also, in the assay on NCI/ADR-RES ovarian, the growth was 42.4%.
As to `Oc1ccc(C#CCOc2ccccc2)cc1CNCCN(Cc1ccccn1)Cc1ccccn1`, the growth in the assay with SK-MEL-2 melanoma is 61.2%; in the assay with EKVX NSCLC it was 16%; in the assay on SN12C renal, 13.9%; with UO-31 renal, -2.48% (active); with TK-10 renal it was 26.2%; in the assay on ACHN renal, 9.66% (active). The growth was 28.4% with CAKI-1 renal; -21.8% (active) in the assay on A498 renal; 6.83% (active) with CCRF-CEM leukemia; 1.72% (active) in the assay on MOLT-4 leukemia; -4.08% (active) in the assay on SR leukemia; 15.2% with OVCAR-8 ovarian. For the same compound, the growth in the assay on OVCAR-5 ovarian is 27.2%; in the assay with OVCAR-4 ovarian, 11.3%; in the assay with SK-OV-3 ovarian, 18%; with IGROV1 ovarian it was 13.4%; with OVCAR-3 ovarian, 12.1%; with HS 578T breast it was 35.5%. The growth with NCI/ADR-RES ovarian is 0.625% (active).
As to `O=C(Nc1ccc(Br)cc1F)c1cc(Br)ccc1O`, the growth was -25.4% (active) in the assay on SK-MEL-2 melanoma; 9.76% (active) in the assay with EKVX NSCLC; -10.9% (active) in the assay on SN12C renal; -11% (active) with UO-31 renal; 15.3% in the assay on TK-10 renal; -0.439% (active) with ACHN renal. In addition, the growth is 2.12% (active) with CAKI-1 renal; -42% (active) in the assay with A498 renal; 20.9% with CCRF-CEM leukemia; 1.26% (active) with MOLT-4 leukemia; 4.87% (active) in the assay on SR leukemia; 11.6% in the assay on OVCAR-8 ovarian. In addition, the growth was 25.3% in the assay with OVCAR-5 ovarian; 22.4% in the assay with OVCAR-4 ovarian; 12% in the assay on SK-OV-3 ovarian; 15.3% in the assay with IGROV1 ovarian; 5.37% (active) in the assay with OVCAR-3 ovarian; 4.22% (active) in the assay on HS 578T breast. Moreover, the growth with NCI/ADR-RES ovarian was 7.36% (active).
`N[C@@H](Cc1ccccc1)[C@@H](O)C(=O)NCc1ccc(F)cc1`: the growth in the assay on SK-MEL-2 melanoma is 117%; with EKVX NSCLC, 103%; in the assay on SN12C renal it was 93.4%; with UO-31 renal it was 90.8%; in the assay on TK-10 renal it was 105%; with ACHN renal, 108%. Further, the growth is 91.3% in the assay with CAKI-1 renal; 96.2% in the assay on A498 renal; 111% with CCRF-CEM leukemia; 109% with MOLT-4 leukemia; 95.1% in the assay on SR leukemia; 104% with OVCAR-8 ovarian. For the same compound, the growth is 98.7% with OVCAR-5 ovarian; 103% in the assay with OVCAR-4 ovarian; 120% in the assay on SK-OV-3 ovarian; 107% in the assay with IGROV1 ovarian; 117% in the assay on OVCAR-3 ovarian; 104% in the assay on HS 578T breast. Also, in the assay on NCI/ADR-RES ovarian, the growth is 110%.
As to `CCN(CC)CCNc1nc2ccccc2c2c(=O)c3cc(Cl)ccc3sc12`, the growth in the assay with SK-MEL-2 melanoma was 89%; in the assay on EKVX NSCLC, 74.9%; in the assay with SN12C renal, 66.7%; in the assay with UO-31 renal, 43.7%; with TK-10 renal it was 80.1%; in the assay with ACHN renal, 47.6%. Besides, the growth in the assay on CAKI-1 renal is 22.6%; with A498 renal it was -7.91% (active); with CCRF-CEM leukemia, 7.05% (active); in the assay with MOLT-4 leukemia it was 25.1%; in the assay with SR leukemia it was -2.52% (active); with OVCAR-8 ovarian, 64.4%. In addition, the growth in the assay on OVCAR-5 ovarian was 81.6%; in the assay with OVCAR-4 ovarian, 46.5%; in the assay with SK-OV-3 ovarian, 54%; in the assay on IGROV1 ovarian, 56.1%; in the assay with OVCAR-3 ovarian it was 51.3%; with HS 578T breast it was 67.6%. Also, the growth with NCI/ADR-RES ovarian was 27.1%.
Turning to `O=C(Nc1ccc(Cl)cc1F)c1ccccc1O`, the growth with SK-MEL-2 melanoma is 2.56% (active); with EKVX NSCLC it was 66.2%; with SN12C renal, 13.7%; with UO-31 renal, 9.45% (active); in the assay with TK-10 renal, 56.6%; in the assay on ACHN renal, 34.2%. Moreover, the growth was 35.8% in the assay with CAKI-1 renal; -21.8% (active) in the assay on A498 renal; 53.2% in the assay with CCRF-CEM leukemia; 29.7% in the assay with MOLT-4 leukemia; 15.8% with SR leukemia; 44.8% in the assay with OVCAR-8 ovarian. Moreover, the growth in the assay with OVCAR-5 ovarian is 71.1%; in the assay with OVCAR-4 ovarian, 54.6%; in the assay with SK-OV-3 ovarian, 42.3%; with IGROV1 ovarian it was 20.5%; in the assay with OVCAR-3 ovarian, 30.9%; in the assay on HS 578T breast it was 41.6%. The growth in the assay on NCI/ADR-RES ovarian is 34.5%.
For the compound `COc1cc2cc(Oc3ccc(NC(=O)Nc4ccc(F)c(C(F)(F)F)c4)cc3)c(C)nc2cc1OCCN1CCOCC1`, the growth with SK-MEL-2 melanoma is 14.8%; in the assay with EKVX NSCLC, 16.2%; in the assay with SN12C renal, 11.6%; in the assay on UO-31 renal, 30.1%; in the assay with TK-10 renal, 35.1%; in the assay on ACHN renal, 9.37% (active). For the same compound, the growth was 25.8% in the assay with CAKI-1 renal; 38.7% in the assay on A498 renal; 5.44% (active) in the assay with CCRF-CEM leukemia; 0.0203% (active) with MOLT-4 leukemia; -15.2% (active) in the assay on SR leukemia; 13.8% in the assay with OVCAR-8 ovarian. Besides, the growth in the assay on OVCAR-5 ovarian was 66.9%; in the assay with OVCAR-4 ovarian it was 27.3%; in the assay on SK-OV-3 ovarian it was 41.3%; in the assay on IGROV1 ovarian, 32.7%; in the assay with OVCAR-3 ovarian it was 13%; in the assay with HS 578T breast, 65.8%. Further, the growth in the assay with NCI/ADR-RES ovarian was 12%.
As to `CCc1cccc2c1S/C(=C/c1ccc(Cl)cc1)C2=O`, the growth in the assay with SK-MEL-2 melanoma is 105%; with EKVX NSCLC it was 95%; in the assay with SN12C renal it was 90.5%; in the assay with UO-31 renal it was 70.7%; in the assay on TK-10 renal, 170%; in the assay on ACHN renal, 91.3%. The growth in the assay on CAKI-1 renal was 87.3%; with A498 renal, 113%; in the assay with CCRF-CEM leukemia, 98%; in the assay on MOLT-4 leukemia, 88.8%; in the assay with SR leukemia, 79%; in the assay on OVCAR-8 ovarian, 101%. Further, the growth is 100% with OVCAR-5 ovarian; 93.5% in the assay with OVCAR-4 ovarian; 85.7% in the assay with SK-OV-3 ovarian; 65.6% in the assay on IGROV1 ovarian; 104% in the assay on OVCAR-3 ovarian; 88% with HS 578T breast. In addition, in the assay with NCI/ADR-RES ovarian, the growth is 101%.
